Compounds with a hit are over-represented: about 3.7% of the library has one in this group of screens.
Nrf2 ARE act: activates Nrf2 signaling; Potency, µM (top dose mostly 46.1 µM), without a hit: top-dose activation, actives largely listed as activators; 0.31% of 410,000 active; AREc32 ARE-luciferase reporter (MCF7-derived line), luminescence, 24 h; note: % of control where 0% means no effect; nearly all actives have a fitted effect of over 65% in size
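AREc32 cells carrying an ARE-driven firefly luciferase reporter were seeded at 1000 cells/well in OPTI-MEM with 5% FBS, then exposed to compound for 24 hr at 37 deg C. Luminescence was read with Steady-Glo after 30 min at RT.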
ELG1 DNA repair: ELG1-dependent DNA repair inhibition; 2.3% of 330,000 active; Potency, µM (series often up to 46.1 µM), for inactives: at the top dose activity change, negative = inhibition, actives largely listed as inhibitors; HEK293T ELG1-luciferase reporter, luminescence, 16 h; DNA damage induced by 5-fluorouridine; note: % is set by controls: 0 for no effect and ±100 for the full control effect; nearly all actives have a fitted effect of over 55% in size
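Quantitative HTS, concentration-response format. 2,000 cells/well co-treated with 5-fluorouridine and compound, 16 hr in 5% CO2 at 37 °C; ONE-Glo luminescence read after 30 min.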
Nrf2 inh: Nrf2 pathway inhibition. A549 ARE-Fluc reporter, luciferase luminescence, 18-24 h. Potency, µM (highest dose often 46 µM), without a hit: at the highest dose activity change, negative = inhibition, hits mostly inhibitors. 2.1% of 360,000 active; note: % is set by controls: 0 for no effect and ±100 for the full control effect; nearly all actives have a fitted effect of over 60% in size
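A549 ARE_Fluc cells, 5000/well, 5% FBS OPTI-MEM; compounds in dose-response, 18-24 h at 37 °C/5% CO2; CellTiter-Fluor viability read (Ex 405/Em 525), then BugLite luciferase luminescence = Nrf2 activity.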
A549 tox: kills or reduces viability of A549 cells in Nrf2 counter-screen | A549 ARE-Fluc cells, CellTiter-Fluor viability, 18-24 h | Potency, µM (titrated, usually from 46 µM), for the others: at the highest dose activity change, negative = cytotoxicity, usual class: inhibitors | 0.16% of 390,000 active | AID 504648; note: % is set by controls: 0 for no effect and ±100 for the full control effect
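A549 ARE-Fluc cells in 5% FBS OPTI-MEM, 5000 cells/well, rested 2 h then exposed to compounds in concentration-response for 18-24 h at 37 °C. Viability by CellTiter-Fluor fluorescence (Ex 405/Em 525) after 30 min; luciferase luminescence (BugLite, 15 min, RT) read afterwards.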
Starred values were filed as active, the others as inactive. Calls come from the whole dose curve; as a rule, active = well fitted curve in the direction sought with a large enough effect; inconclusive = small, poorly fitted or top-dose-only effect, or another doubt; inactive = no such curve, though single readings can be large; an effect the other way counts as inactive or inconclusive. Potency is the fitted concentration of half-maximal effect.

For O=C1NC(=O)/C(=C/c2ccco2)N1 the results were Nrf2 ARE act 1%, ELG1 DNA repair 19%, Nrf2 inh 4% and A549 tox 1%.
`CCOc1ccc(CNC(=O)CCn2c(=O)c3cccn3c3cccnc32)cc1` gave Nrf2 ARE act 2%, Nrf2 inh -2% and A549 tox 9%.
For Cc1ccc(Cl)cc1N1CCN(C(=O)c2noc3c2CCCC3)CC1 the results were Nrf2 ARE act 3%, Nrf2 inh -37% and A549 tox 7%.
Screening CCCCCN(C(=O)CCC(=O)OCc1ccc(C(C)(C)C)cc1)c1c(N)n(CCCC)c(=O)[nH]c1=O returned Nrf2 ARE act 3%, ELG1 DNA repair -16%, Nrf2 inh 13µM* and A549 tox -12%.
`Cn1ncc2c(O/N=C(\N)c3ccc(C(F)(F)F)cc3)ncnc21` gave Nrf2 ARE act -4%, ELG1 DNA repair inconclusive, Nrf2 inh 18µM* and A549 tox inconclusive.
Screening Cc1ccc([N+](=O)[O-])cc1NC(=O)CSc1nnc(C)n1CC1CCCO1 (stereo not drawn) returned Nrf2 ARE act 0%, ELG1 DNA repair 6%, Nrf2 inh 3% and A549 tox 0%.
For COc1cc2[nH]c(=O)n(CCCCCC(=O)N3CC=C(c4ccccc4)CC3)c(=O)c2cc1OC the results were Nrf2 ARE act -1%, ELG1 DNA repair 8.2µM*, Nrf2 inh inconclusive and A549 tox inconclusive.
Screening CCOc1ccccc1NC(=O)c1nn(C)c2c1CSc1ccccc1-2 returned Nrf2 ARE act 3%, Nrf2 inh 18µM* and A549 tox -13%.
Screening CCN(C(=O)CSc1nnc(Cn2nnc3ccccc32)o1)c1nc(C)cs1 returned Nrf2 ARE act -1%, ELG1 DNA repair inconclusive, Nrf2 inh inconclusive and A549 tox 1%.
For CC(=O)c1c(C)[nH]c(C(=O)OCC(=O)NCc2cccs2)c1C the results were Nrf2 ARE act 5%, ELG1 DNA repair inconclusive, Nrf2 inh 15µM* and A549 tox -1%.
For Cc1ccccc1C(=O)N1CCN(c2ccc(NC(=O)CSc3ccc(Cl)cc3)cc2)CC1 the results were Nrf2 ARE act 0%, ELG1 DNA repair inconclusive, Nrf2 inh 21µM* and A549 tox -28%.
Screening CCn1c(NCc2ccc(OC)c(OC)c2)nc2ccccc21 returned Nrf2 ARE act 3%, Nrf2 inh inconclusive and A549 tox -12%.
For CC(=O)Nc1ccc(C(=O)NC2CCCC2)cc1 the results were Nrf2 ARE act 0%, ELG1 DNA repair 9%, Nrf2 inh 6% and A549 tox -8%.
For Cc1ccccc1CNc1ncnc2cc(Cl)ccc12 the results were Nrf2 ARE act 20%, ELG1 DNA repair -7%, Nrf2 inh inconclusive and A549 tox -1%.
Screening CN1CCN(c2ccc(-c3ccc4ccccc4n3)cc2)CC1 returned Nrf2 ARE act -2%, ELG1 DNA repair inconclusive, Nrf2 inh 10µM* and A549 tox 7%.
Screening COc1ccc(CNC(=O)C2=CC(c3ccc(OC)c(OC)c3)=NS(=O)(=O)N2C)cc1 returned Nrf2 ARE act 0%, ELG1 DNA repair -28%, Nrf2 inh -3% and A549 tox -12%.
Screening Cc1ccc(C2CC(c3cccs3)=NN2C(=O)CSC2=NCCS2)cc1 (stereo not drawn) returned Nrf2 ARE act 12%, ELG1 DNA repair inconclusive, Nrf2 inh 16µM* and A549 tox -19%.
`c1ccc(-c2nc(-c3ccco3)cs2)nc1` gave Nrf2 ARE act 13µM*, ELG1 DNA repair inconclusive, Nrf2 inh inconclusive and A549 tox 1%.
`COCCCN(Cc1ccco1)C(=O)c1cc2c(s1)-c1ccccc1OC2` gave Nrf2 ARE act 1%, Nrf2 inh 9.2µM* and A549 tox -10%.
For O=C(Nc1cccc(C(=O)O)c1)Nc1ccc2c(c1)OCO2 the results were Nrf2 ARE act -3%, ELG1 DNA repair 2.6µM*, Nrf2 inh inconclusive and A549 tox 2%.
COc1ccc(CN(C)C(=O)c2cccc(S(=O)(=O)N3CCCc4ccccc43)c2)c(OC)c1OC was read as Nrf2 ARE act -1%, Nrf2 inh 23µM* and A549 tox inconclusive.
For COc1ccc(C(=O)Nc2ccc(S(=O)(=O)N(C)c3ccccc3)cc2)cc1 the results were Nrf2 ARE act 5%, Nrf2 inh 21µM* and A549 tox -5%.
`COCCn1c(SCC(=O)NC2(C#N)CCCCC2)nc2ccccc2c1=O` gave Nrf2 ARE act 0%, ELG1 DNA repair 8%, Nrf2 inh 2% and A549 tox -10%.
`CCOC(=O)Cc1ccc(NC(=O)Nc2nnc(N3CCCCC3C)s2)cc1` (stereo not drawn) gave Nrf2 ARE act 0%, Nrf2 inh 21µM* and A549 tox inconclusive.
For O=C(NCCc1ccccc1)c1ccc2c(c1)OCCO2 the results were Nrf2 ARE act -3%, ELG1 DNA repair inconclusive, Nrf2 inh inconclusive and A549 tox 0%.
Screening CSc1ncnc2c1ncn2CCCN1CCN(c2ccccn2)CC1 returned Nrf2 ARE act 5%.
CCN(CCCNC(=O)c1nn(-c2ccc(OC)cc2)c(=O)c2c1c1ccccc1n2C)c1ccccc1 was read as Nrf2 ARE act 0%, Nrf2 inh 10% and A549 tox -1%.
Fc1c(CSC(=S)N2CCOCC2)cccc1CSC(=S)N1CCOCC1 was read as Nrf2 ARE act 0%, ELG1 DNA repair 23µM*, Nrf2 inh inconclusive and A549 tox 7%.
COC(=O)c1scc(-c2ccc(C)cc2)c1S(=O)(=O)Nc1cc(OC)c(OC)c(OC)c1 was read as Nrf2 ARE act inconclusive, Nrf2 inh inconclusive and A549 tox -1%.
For COc1cc(NC(=O)C2CC(=O)N(CCc3ccc(F)cc3)C2)cc(OC)c1OC (stereo not drawn) the results were Nrf2 ARE act -1%, ELG1 DNA repair -7%, Nrf2 inh -7% and A549 tox -2%.
